Screens as filed in PubChem BioAssay.
Most compounds without a hit are left out; they make up all but 12% or so of the library.
G9a block: blocks human histone lysine methyltransferase G9a | Potency, µM (top dose mostly 102 µM), for inactives: at the highest dose activity, negative = inhibition, usual class: inhibitors | G9a H3K9 monomethylation, AlphaScreen, 2 h | Q96KQ7 | AID 504332 | hit rate 8.8% among 350,000; further: on the % scale 0 is the no-effect control and ±100 the full control effect; nearly all actives have a fitted effect of over 75% in size
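AlphaScreen detection with an anti-monomethyl H3K9 antibody quantified product after a 2 h room-temperature reaction containing 500 nM biotinylated H3K9 peptide, 20 µM SAM and 20 nM enzyme, which had been preincubated 15 min with compound.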
HP1b chromo inh: HP1-beta chromodomain-methylated histone interaction inhibition. hit rate 0.56% among 390,000. AlphaScreen HP1-beta / biotin-H3K9me3 peptide binding. Potency, µM (highest dose often 114 µM), for inactives: at the highest dose activity change, negative = inhibition, actives largely listed as inhibitors. AID 540317. P83916; further: nearly all actives have a fitted effect of over 70% in size
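HP1-beta protein (50 nM final) preincubated 30 min at room temperature with biotinylated H3(1-18)K9me3 peptide (50 nM) in PBS pH 7.4, 0.01% Tween-20, then compound added for 30 min. AlphaScreen streptavidin donor/nickel chelate acceptor beads (10 ug/mL final), 30 min dark, luminescence read.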
Sfp inh: inhibitors of Bacillus subtilis Sfp phosphopantetheinyl transferase. Potency, µM, without a hit: largest response in the series, negative = inhibition, hits mostly inhibitors. Biochemical Sfp PPTase activity, qHTS. hit rate 3.5% among 310,000. Q9F4F7;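 further: the enzyme is Sfp with the accession as filed and its product quenches rhodamine fluorescence; 0% = enzyme reaction without inhibitor and -100% = no enzyme wells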
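Compounds were incubated with enzyme (final 15 nM) for 15 min at room temperature before substrate addition started the reaction. Fluorescence at 525 nm excitation, 598 nm emission was recorded immediately and after 30 minutes.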
L3MBTL1 block: L3MBTL1 (human) inhibition. AlphaScreen L3MBTL1–H3K9me1 peptide binding. Potency, µM (series often up to 57.1 µM), inactives show top-dose activity, negative = inhibition, actives largely listed as inhibitors. hit rate 0.66% among 230,000; further: on the % scale 0 is the no-effect control and ±100 the full control effect; nearly all actives have a fitted effect of over 60% in size
Target sequence (Q9Y468 whole entry, looked up): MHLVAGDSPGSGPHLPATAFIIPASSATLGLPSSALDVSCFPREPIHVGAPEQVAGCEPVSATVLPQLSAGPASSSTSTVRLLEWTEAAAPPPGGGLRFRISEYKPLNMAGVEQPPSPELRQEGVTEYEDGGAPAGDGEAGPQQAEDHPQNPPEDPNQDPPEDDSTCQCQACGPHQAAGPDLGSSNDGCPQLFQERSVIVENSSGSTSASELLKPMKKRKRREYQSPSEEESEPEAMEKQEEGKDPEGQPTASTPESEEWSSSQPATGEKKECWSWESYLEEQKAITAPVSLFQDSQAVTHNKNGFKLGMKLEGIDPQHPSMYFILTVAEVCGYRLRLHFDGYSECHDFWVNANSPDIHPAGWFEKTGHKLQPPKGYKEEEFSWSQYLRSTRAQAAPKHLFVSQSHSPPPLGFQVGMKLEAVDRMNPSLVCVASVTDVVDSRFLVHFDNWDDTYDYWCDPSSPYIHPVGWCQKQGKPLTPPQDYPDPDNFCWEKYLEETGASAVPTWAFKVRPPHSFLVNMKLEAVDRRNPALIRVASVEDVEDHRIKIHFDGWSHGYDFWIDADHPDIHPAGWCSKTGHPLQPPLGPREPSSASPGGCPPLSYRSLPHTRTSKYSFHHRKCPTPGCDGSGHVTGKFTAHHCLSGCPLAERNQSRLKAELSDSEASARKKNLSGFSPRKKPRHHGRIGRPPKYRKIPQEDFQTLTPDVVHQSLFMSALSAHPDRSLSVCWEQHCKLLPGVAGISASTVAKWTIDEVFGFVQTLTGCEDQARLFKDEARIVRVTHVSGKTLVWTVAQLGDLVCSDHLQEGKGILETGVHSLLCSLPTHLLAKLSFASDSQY
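First, the protein-peptide complex forms for 30 min at room temperature (L3MBTL1 50 nM, biotinylated H3K9me1 peptide 75 nM). Next, compounds are pin-transferred and incubated 30 min. Finally, AlphaScreen beads are added and read after 30 min.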
BAZ2B inh: inhibitors of human BAZ2B bromodomain | hit rate 4.4% among 360,000 | Q9UIF8 | Potency, µM (doses to about 114 µM), without a hit: at the top dose activity change, negative = inhibition, hits mostly inhibitors | AlphaScreen BAZ2B-H3K14Ac peptide displacement; further: on the % scale 0 is the no-effect control and ±100 the full control effect; nearly all actives have a fitted effect of over 60% in size
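Complex of BAZ2B and biotin-H3K14Ac (50 nM apiece) forms over 30 min at RT, then faces library compounds up to 110 uM for another 30 min; AlphaScreen beads added, 20 min dark incubation, luminescence read.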
JMJD2A Tudor: blocks the human JMJD2A Tudor domain; O75164; AlphaScreen JMJD2A-Tudor / H3K4me3 peptide binding; Potency, µM (series often up to 114 µM), for inactives: at the highest dose activity change, negative = inhibition, actives largely listed as inhibitors; hit rate 4.4% among 390,000; further: on the % scale 0 is the no-effect control and ±100 the full control effect; nearly all actives have a fitted effect of over 50% in size
* = called active by the depositor; ? = inconclusive; · = no result given; [ ] = remark or other dose. The call rests on the fitted dose curve; in most records, active means well fitted curve in the direction sought with a large enough effect; inconclusive means small, poorly fitted or top-dose-only effect, or another doubt; inactive means no such curve, though single readings can be large; an effect the other way counts as inactive or inconclusive. Potency means the concentration at half of the fitted maximal effect.

SMILES	G9a block	HP1b chromo inh	Sfp inh	L3MBTL1 block	BAZ2B inh	JMJD2A Tudor
CCN1C(=O)/C(=C2/C=Cc3ccccc3N2C)OC1=S	20µM*	6%	-19%	·	-29%	-25%[11.4 µM]
COc1cc(OC)cc(C(=O)N2CCC(N3CCN(c4ccccc4OC)CC3)CC2)c1	7.9µM*	?	-52%	-3%	50µM*	1.1µM*
CCOc1ccc(OCC)c(NC(=O)CCc2nc3cccnc3n2-c2ccccc2)c1	?	18%	·	·	-32%	?
Cc1cccc(C(=O)NC(=O)Nc2ccc(-c3cc(C(F)(F)F)nn3-c3ccccc3)cc2)c1	1%[59 µM]	42%	·	·	-12%	-11%
C#CCCCO/N=C1/C[C@@H](O)[C@@H](O)[C@@H]2[C@@H]3C(=O)N([C@@H](C)c4ccccc4)C(=O)[C@H]3CC[C@H]12	·	·	13%	·	·	·
NS(=O)(=O)c1ccc(O)c(NC(=O)c2ccc([N+](=O)[O-])o2)c1	?	45µM*	11µM*	-8%	-16%	50µM*
CCN(CC)c1ccc(/C=C(/C#N)c2nc3ccc(C)cc3[nH]2)c(OC(C)C)c1	-1%[0.0925 µM]	5%	-3%	-14%	?	-23%
O=C(OC1Cc2c(O)cc(O)cc2OC1c1cc(O)c(O)c(O)c1-c1c(C2Oc3cc(O)cc(O)c3CC2O)cc(O)c(O)c1O)c1cc(O)c(O)c(O)c1 (stereo not given)	·	·	40µM*	·	·	·
Cc1ccc(/C=C/C(=O)OCC(=O)NCc2ccccc2)o1	45µM*	-10%	·	0%	1%	-13%
CC(=O)C1=C(O)C(=O)N(CC(=O)O)C1c1ccccc1Cl (stereo not given)	50µM*	23%	-6%	·	71µM*	?
COC(=O)C1=C(C)NC(=O)NC1c1ccc(-c2ccccc2Cl)o1 (stereo not given)	?	-10%	-20%	36%	11%	-23%[11.4 µM]
NC(N)=NS(=O)(=O)c1ccc(NC(=S)NC(=O)c2ccc(Br)cc2)cc1	-43%	12%	-13%	-20%	-11%	-6%
Cc1cc(C)c(NC(=O)C2CCCCN2C)c(C)c1 (stereo not given)	89µM*	25%	-1%	·	?	-14%
CN(Cc1cccc([N+](=O)[O-])c1)Cc1cccc2ccccc12	·	5%	-13%	-2%	-36%	-34%
CN(C)C(=O)c1ccc(-c2cc(-n3ccnc3)ncn2)cc1	-17%[0.501 µM]	·	-26%	·	·	·
COc1ccc(-n2c(COc3cccc(C)c3)nnc2SCC(=O)O)cc1	-4%	32%	17%	7%	2%	-16%
CCOc1ccc(NC(=O)CSc2nc(-c3cccs3)cc(C(F)(F)F)c2C#N)cc1	-1%[59 µM]	33%	·	·	-1%	0%
COc1ccc(CCNCC(=O)Nc2ccc(C)c(S(=O)(=O)N(C)C)c2)cc1	14µM*	?	-13%	1%	50µM*	0.79µM*
O=C(CN1CCN(c2nc(-c3ccc(F)cc3)cs2)CC1)NCc1ccc2c(c1)OCO2	40µM*	-22%	-29%	?	?	?
COc1ccc2c(c1)c1c(c(=O)n(Cc3ccccc3)c(=O)n1CC(=O)Nc1ccccc1OC)n2C	-7%[59 µM]	2%	·	·	-6%	-10%
Cc1c(C)n(C)c2ccc(C(=O)NCc3cccs3)cc12	50µM*	-7%	3%	-13%	?	?
Cc1ccc(N(Cc2cc3ccccc3[nH]c2=O)C(=O)c2ccco2)c(C)c1	-9%[12.7 µM]	1%	-9%	·	-12%	-28%
Cc1cc(C)n(-c2nnc(C)n2/N=C/c2ccccc2O)n1	-33%[12.7 µM]	4%	-14%	·	-4%	7.9µM*
O=C(c1cccs1)c1cn(CCOc2ccc(F)cc2)c2ccccc12	32%[59 µM]	7%	·	·	-5%	-10%
O=C(NCc1ccccc1)c1sc(=S)n2c1[nH]c(=O)c1ccccc12	28µM*	-22%	8%	0%	45µM*	?
SMILES	G9a block	HP1b chromo inh	Sfp inh	L3MBTL1 block	BAZ2B inh	JMJD2A Tudor
CN(C(=O)CSc1nnc(-c2ccco2)n1N)C1CCCCC1	-1%	40%	14%	-2%	0%	-6%
O=C(CC1(O)C(=O)N(C/C=C/c2ccccc2)c2ccccc21)c1ccccn1 (stereo not given)	50µM*	-19%	-6%	-11%	-32%	?
COc1ccc2[nH]c(=O)c(CNc3cc(C)ccc3C)cc2c1	?	-32%	50µM*	7%	50µM*	?
Cc1cccc(-n2ncc3c(N4CCN(c5ccccc5)CC4)ncnc32)c1	-3%[59 µM]	108%	·	·	-7%	16µM*
COc1ccc(CNCc2ccc(C)cc2)c(OC)c1	35µM*	?	-6%	1%	56µM*	3.2µM*
CC(=C\c1ccco1)/C=C1/SC(=S)N(CC(=O)O)C1=O	40µM*	-1%	28µM*	40µM*	50µM*	-28%
S=C(Nc1cccnc1)NC1CC2CCC1C2 (stereo not given)	·	49%	-1%	·	71µM*	-6%
CCOc1ccc(C(c2c(O)cc(C)n(CCOC)c2=O)N2CCC(C)CC2)cc1 (stereo not given)	-31%[59 µM]	27%[57 µM]	·	·	-9%	-14%
NS(=O)(=O)c1nn2cc(-c3ccccc3)nc2s1	·	·	6%	·	·	·
O=C(O)c1ccc(Nc2nc(-c3cccnc3)nc3ccccc23)cc1	56µM*	·	13%	1%	-1%	·
COc1ccccc1N1CCN(C(=O)Cn2c(=O)nc(-c3ccccc3)c3cc(Cl)ccc32)CC1	5%[59 µM]	10%	·	·	-11%	-13%
COc1ccc(N2CCN(c3ncnc4c3cnn4C)CC2)cc1	14µM*	23%	·	·	-18%	-34%
COc1ccc(C2Nc3ccccc3C(=O)N2c2ccc(F)cc2)cc1COc1ccc(NC(C)=O)cc1 (stereo not given)	·	12%[57 µM]	·	·	·	-2%[57.1 µM]
Clc1ccc(/C=N/c2c(-c3ccco3)nc3ccccn23)cc1	?	?	-27%	·	?	45µM*
Cc1cccc(CSc2ncccc2C(=O)O)c1	11µM*	42%	?	9%	-28%	50µM*
CCOC(=O)/C=C1\Nc2ccccc2OC1=O	11%[59 µM]	31%	50µM*	12%	?	-10%
Cc1ccc(Nc2nnc(-c3ccc(C)c(S(=O)(=O)N4CCOCC4)c3)c3ccccc23)cc1	-30%[59 µM]	14%	·	·	2%	-22%
COc1cc2c(cc1OC)CN(C(=O)c1cc(C3CC3)nn1-c1ccccc1)CC2	?	6%	·	-1%	?	-33%
Cc1cc2c(s1)c1cnn(Cc3ccccc3F)c(=O)c1n2Cc1ccccc1F	·	·	·	·	·	3%
Cc1cc(/C=C2\NC(=O)NC2=O)c(C)n1-c1cccnc1	?	-5%	12%	-5%	?	-14%
